Experimental data published in PubChem BioAssay AID743126 (The Scripps Research Institute Molecular Screening Center, 2013).
The campaign covered roughly 370,000 compounds. About 2,100 (0.57%) were called active. The entries come from a sample that favours actives as a whole. Values without a mark were called inactive.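 How the source made its calls: active means inhibition above mean plus 3 SD of compounds lying within the high and low control bounds (cut at about 19% in these data); inactive means the rest.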

Each molecule was assayed against Group 3 secretory phospholipase A2 (Homo sapiens) (UniProt Q9NZ20) (assay: HGIII-sPLA2 enzyme inhibition – biochemical, QFRET, BODIPY PC-A2 liposome substrate, primary screen (AID 743126;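 further: 0% = median of test compound wells and 100% = no enzyme DMSO wells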)). Conditions: QFRET BODIPY PC-A2 liposome hydrolysis, fluorescence; at 12.2 µM; active compounds read high.
Chain of Group 3 secretory phospholipase A2 (Homo sapiens) (Q9NZ20 whole entry, looked up): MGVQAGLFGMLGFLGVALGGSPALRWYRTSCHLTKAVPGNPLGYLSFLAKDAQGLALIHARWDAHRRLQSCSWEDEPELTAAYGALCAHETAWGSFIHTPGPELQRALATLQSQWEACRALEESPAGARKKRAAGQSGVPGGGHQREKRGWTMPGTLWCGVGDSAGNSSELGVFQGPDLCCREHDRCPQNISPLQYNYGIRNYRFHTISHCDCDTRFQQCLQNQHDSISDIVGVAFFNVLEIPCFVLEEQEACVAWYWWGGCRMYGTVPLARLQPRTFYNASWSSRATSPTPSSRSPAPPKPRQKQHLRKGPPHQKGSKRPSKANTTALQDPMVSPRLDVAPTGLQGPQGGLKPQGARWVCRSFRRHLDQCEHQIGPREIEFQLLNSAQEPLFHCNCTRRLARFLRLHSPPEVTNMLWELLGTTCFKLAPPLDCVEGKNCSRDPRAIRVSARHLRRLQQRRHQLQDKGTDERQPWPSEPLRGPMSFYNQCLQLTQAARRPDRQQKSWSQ
In the case of `CCn1c(-c2ccncc2)n[nH]c1=S`, the inhibition is reported as 3.35%.
Work on `COc1ccc(N2CCN(CCNS(=O)(=O)c3ccc(Cl)s3)CC2)cc1` yielded an inhibition of 0.02%.
Work on `COC(=O)c1ccc(NC(=S)Nc2cccc(C)n2)cc1` yielded an inhibition of 7.29%.
For `CCOc1ccc(Br)cc1S(=O)(=O)N1CCC(C(=O)O)CC1`, the inhibition was 5.01%.
`CCn1c2ccccc2c2cc(NC(=O)CSc3nnc(-c4ccccc4)n3-c3ccc(C)cc3)ccc21` gave an inhibition of -1.34%.
`COc1ccccc1NC(=O)COC(=O)COc1ccccc1F` gave an inhibition of -4.78%.
Molecule `CCSc1nnc(SCC(=O)NNC(=O)c2ccccc2F)s1` has an inhibition of 4.1%.
`CN(CCc1ccccc1)C(=O)Cn1nc(-c2ccccc2)ccc1=O` gave an inhibition of 4.61%.
With `CCc1ccc(-c2nn(-c3ccccc3)cc2CSC(=N)N)cc1` the inhibition was 15.7%.
`COCCCNC(=O)CNC(=S)N(Cc1cc(OC)c(OC)c(OC)c1)C1CCCC1` was tested, and the inhibition was 26.1% (active).
Molecule `CC(c1c[nH]c2ccccc12)c1c(-c2ccccc2)n(C)c2ccccc12` (centres undefined) has an inhibition of -21.1%.
For `CCOc1ccc(/C=N\NC(=O)c2c(C)nc3cc(C)ccn23)cc1`, the inhibition was 1.86%.
`O=C(c1ccc2c(c1)C(=O)N(Cc1ccncc1)C2=O)N1CCN(S(=O)(=O)c2ccc(OC(F)(F)F)cc2)CC1` showed an inhibition of 0.57%.
`COc1ccc(CCNC(=O)CSc2nc3c([nH]2)c(=O)n(C)c(=O)n3C)cc1` showed an inhibition of 5.11%.
In the case of `CCc1cccc(CC)c1NC(=S)NCc1ccc2[nH]c(C)cc2c1`, the inhibition is reported as 20.3% (active).
In the case of `O=C(/C=C/c1c(Cl)cccc1Cl)NCc1ccccc1`, the inhibition is reported as 20% (active).
Molecule `CCOC(=O)C1CCN(C(=O)C(C)(C)NC(=O)Nc2ccc(F)c(F)c2)CC1` has an inhibition of 1.05%.
For `N#CC1(Nc2ccc(-c3ccc(Cl)cc3)cc2)CCCC1`, the inhibition was 23.6% (active).
For `COC(=O)C(C)n1cnc2c(nnn2-c2ccc(F)cc2)c1=O` (centres undefined), the inhibition was 21.6% (active).
In the case of `CN(CC(=O)Nc1ccc(N2CCOCC2)cc1)CC(=O)Nc1ccccc1[N+](=O)[O-]`, the inhibition is reported as 20.6% (active).
With `CC(Oc1ccc2ccccc2c1)C(=O)NNC(=S)NC(=O)c1ccco1` (centres undefined) the inhibition was 20% (active).
`COc1cccc(CNCCc2c[nH]c3ccccc23)c1OCc1ccccc1F` gave an inhibition of -6.09%.
Molecule `C[C@H]1CCC/C=C/C(=O)c2c(O)cc(O)cc2CC(=O)O1` has an inhibition of 4.76%.
`CCOc1ccc(Br)cc1S(=O)(=O)Nc1cccc(S(=O)(=O)N(CC)CC)c1` gave an inhibition of -8.7%.
`Cc1ccc(C(=O)N(Cc2ccccn2)CC2CCCO2)cc1` (centres undefined) showed an inhibition of 1.49%.
`C=C1C(C(C)C)N(C)C2=NC(c3ccccc3)CC(=O)N12` (centres undefined) gave an inhibition of 0%.
`COP(=O)(O)CNC(=O)OCc1ccccc1` showed an inhibition of 2.13%.
`O=C(Nc1nc2ccc(Cl)cc2s1)c1cc(-c2ccc(Cl)cc2)nc2ccccc12` was tested, and the inhibition was 13.3%.
`O=C(OC12CC3CC(CC(C3)C1)C2)c1ccc(NCc2cc(O)ccc2O)cc1` was tested, and the inhibition was 42.5% (active).
`COc1ccc([C@H]2OC(=O)C[C@H]2C(=O)N2CCN(c3ccccc3F)CC2)cc1OC` was tested, and the inhibition was -0.35%.
Molecule `COc1cc(C(=O)NCC(=O)NCCSc2ccc(Br)cc2)cc(OC)c1OC` has an inhibition of -0.46%.
`O=C(Nc1cccc(Cl)c1)OC1CC2CC1[C@H]1CCCCN1[C@H]2Cc1ccccc1` (some centres undefined) gave an inhibition of -3.5%.
Molecule `Oc1ccc(/C=C/c2c(F)cccc2F)c2cccnc12` has an inhibition of 16%.
Work on `Cc1cc(C)n2ncc(C(=O)Nc3ccc4c(c3)OCCO4)c2n1` yielded an inhibition of 0.96%.
With `Cc1ccccc1NC(=O)COC(=O)c1ccc(Sc2ncn[nH]2)c([N+](=O)[O-])c1` the inhibition was -13.9%.
For `Cc1ccc(CSc2nnc(SCC(=O)NN=Cc3cc(Br)ccc3F)s2)cc1`, the inhibition was 8.12%.
`O=C(NN=Cc1ccco1)C(=O)Nc1ccc(Cl)c([N+](=O)[O-])c1` gave an inhibition of 3.31%.
`O=C(c1cn(-c2ccccc2)nc1-c1cccnc1)N1CCN(S(=O)(=O)c2ccccc2F)CC1` gave an inhibition of -9.4%.
`COc1ccc(S(=O)(=O)NCCCCOc2ccc(Cl)cc2)cc1` gave an inhibition of -35.8%.
Work on `COC(=O)[C@]12C[C@H](CC(=O)NCCCN3CCCC3=O)C(=O)N(CCc3ccc(OC)c(OC)c3)C1=C[C@H](COCc1ccccc1)O[C@@H]2C` yielded an inhibition of 11.1%.
In the case of `Nn1c(SCC(=O)Nc2ccc(S(N)(=O)=O)cc2)nnc1-c1n[nH]c2c1CCC2`, the inhibition is reported as 9.17%.
For `S=c1[nH]nc(-c2ccco2)n1/N=C/c1ccccc1`, the inhibition was 19.3% (active).
`O=[N+]([O-])c1ccccc1S(=O)(=O)Nc1cccc2cccnc12` was tested, and the inhibition was 6.98%.
`COC(=O)c1cccnc1NC(=S)NC(C)C` was tested, and the inhibition was 11.5%.
